# In the supplement of paper PMC11417369:
# ± gives the standard deviation of the averaged measurements. The full ranking holds about 25,000 sequences; the median of “ln(normalized median fluorescence intensity)” is about 8.6, and the highest 2% start at about 10. Only a selection was taken, and the highest values are over-represented in it overall.
# System: PfAP2-EXP AP2 domain (GST-tagged)
# Experiment: gcPBM binding intensity (ln(normalized median fluorescence intensity)); higher = stronger DNA binding
# Procedure, shortened: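 After 1 h on an Agilent 4 × 180k array of primer-extended double-stranded 36-bp intergenic genomic probes and negative controls, bound GST-tagged P. falciparum DNA-binding domains were detected with Alexa488 anti-GST antibody and scanned at 488 nm. The domains had been expressed in E. coli, and binding took place in 1× PBS with 1% milk, 0.2 mg/ml BSA, 0.5% salmon testes DNA and 0.03% Triton X-100. Binding intensity is the highest Masliner-normalised natural-log median intensity across replicate spots of either probe orientation.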
row,Sequence,gcPBM binding intensity (ln)
1,TATTATAAATAAATAGAAAAAAAAATGATAAATGGA [CACACA_negctrl_site865],8.62 ± 0.42
2,ATAAAAATAAATAAATGTACATATATATATATATAT [XGTACX_site1277],10.1 ± 0.4
3,ATTGTGTTAATAAAATGTACATTTTCTCTACTTTAA [XGTACX_site1199],8.8 ± 0.35
4,AAAAAATTAAAAATCACACATAAATATATATAAAAA [CACACA_site4192],8.45 ± 0.4
5,AATAAATAAGCAACATGTACATACAAATATATACAT [XGTACX_site8529],8.48 ± 0.35
6,TATATATATATATATACACACATACATATATATATT [CACACA_site8185],10.1 ± 0.4
7,AAATATAAAAAAAAAAGTACTTTGTTACTTTTCTAT [XGTACX_site6034],8.04 ± 0.36
8,AAATTGTGTTCATCAGCACACACAACATCATGTAAT [CACACA_site8556],8.51 ± 0.41
9,AAAACACAAAAAAAATGTACACATATATATATATAT [XGTACX_site8509],10 ± 0.38
10,ATTGGACTATAAATAGGTACACATATATATATATAT [XGTACX_site7562],10.4 ± 0.33
11,TATATTTCAGGGGGGAGTACAAATTTTTTTATATAA [XGTACX_site1600],10.9 ± 0.38
12,TTTATATGTATTAAGTGTACACATATAATGTATTTT [XGTACX_site16],8.71 ± 0.014
13,TTCCCCCCCAGACACACACACACATACATACCACAT [CACACA_site2305],10.5 ± 0.24
14,TTAAAAAAAAAACACACACACATACACATATATATA [CACACA_site3299],8.77 ± 0.33
15,ATATAAATATAGTGTGCACACACATAATATATATAT [CACACA_site8713],9.38 ± 0.057
16,ACATATAATATATATATATATATATATATATATAAT [GTGCAC_negctrl_site648],8.66 ± 0.18
17,CTTAAATCTACTATTTGTACATATTTTATTATTAAA [XGTACX_site6151],8.58 ± 0.37
18,CATATACATACACATACACACATACAGACATACACA [CACACA_site6919],8.69 ± 0.37
19,ATATATATAATAAGTGGTACAAGTTATTCATTAAAT [XGTACX_site7063],8.64 ± 0.3
20,TATATAATTGTCTTCACACACACATATATATATATA [CACACA_site2744],10 ± 0.3
21,ATATATATTTATATATGTACATATTTTTGTGTATTT [XGTACX_site1183],8.55 ± 0.43
22,ATAAATAAATAAATACGTACATATATATATATATAT [XGTACX_site8838],9.98 ± 0.38
23,TTATTATATTAAAAGAGGACACATTTATTTTTTTTT [XGTACX_site1241],8.09 ± 0.53
24,TTTATTATATTTTTTTGTACATATTGATGTATATAA [XGTACX_site6527],8.59 ± 0.28

row,Sequence,gcPBM binding intensity (ln)
1,TATATATGTTTTTATGTACACACTTTTAACCTAAGA [CACACA_site1149],8.71 ± 0.36
2,TATACATATACATATACACACACACCCATAAATAAA [CACACA_site8372],9.05 ± 0.38
3,ATATTTATTTATTTATGTACGCACACAGTTGATATT [XGTACX_site5808],8.92 ± 0.4
4,CATTATTATTTTATAACACACACATATATATTATAT [CACACA_site8405],8.48 ± 0.34
5,TTTTTTTTATTTTGTTGTACGCTTATTTGTATATAT [XGTACX_site7325],8.95 ± 0.45
6,AAATAAAATACATATAAACACACATATAAACCAACA [CACACA_site8789],8.88 ± 0.61
7,TATAATTATATTTGGAGTACAAATTTTTTTTTTTTT [XGTACX_site7494],8.3 ± 0.32
8,GCTCAATGTTTTACATGTACATATATATATATATAT [XGTACX_site8210],10.2 ± 0.33
9,TATATAAACATATAAACATGCAATATATATATGTTA [TGCATGCA_site765],8.43 ± 0.2
10,TATAAACCGACGAAAACACACATATGTAAATATATA [CACACA_site491],8.94 ± 0.59
11,AATTATATTTGAAATACACACATAAAAACCATATAG [CACACA_site7598],8.89 ± 0.51
12,ATATATATATATATATGTACTTATTTATATATTTAT [XGTACX_site7811],10.1 ± 0.25
13,TTTAATATGTATTTTTTTTTTTTTTTTTTTTTTTTT [XGTACX_negctrl_site440],9.06 ± 0.085
14,ATGGGAATATAATTATGTACATATAAAAATTATAAA [XGTACX_site5336],8.62 ± 0.34
15,AACATATACACGAACACACACACATATATATATATA [CACACA_site502],10.1 ± 0.38
16,CAAAGTATTATGATTACACACATGTGCTTTTTTCTT [CACACA_site163],8.57 ± 0.42
17,ACAAAAAAATGAAAAGAAAAAGATATACCCCAATAT [CACACA_negctrl_site509],8.99 ± 0.8
18,CAACGATACAAAAAAGGTACACATATATATATATAT [XGTACX_site8688],10.2 ± 0.47
19,TTTTATTTTTTATTTGCACACAATATGTAAAAAAAT [CACACA_site2927],8.71 ± 0.16
20,TACATTCTAATAATTGCACACTGGTTATTAAAAGGA [CACACA_site1614],8.4 ± 0.29
21,ATATATATATACATATGTACATATATATTTATACAT [XGTACX_site2463],9.64 ± 0.33
22,ATATATGGAAAGAGTAGTACTATTATAGGGGTGTTA [XGTACX_site6785],8.95 ± 0.64
23,AAATAAAATAAAATAAAATAAAATAAAATAAAATAA [XGTACX_negctrl_site142],8.49 ± 0.28
